This passage reports binding signal results from article PMC7862700, “An all-to-all approach to the identification of sequence-specific readers for epigenetic DNA modifications on cytosine”.

What all share (assay): DAPPL (digital affinity profiling via proximity ligation, sequencing); 10 mM Tris-HCl pH 7.5, 50 mM NaCl, 1 mM DTT, 4% glycerol, room temperature, 30 min; GST-TFs on glutathione beads, 16-mer random dsDNA library, 0.1% formaldehyde crosslink after washing; high values mean tight binding
The target in one assay is T1, FLI1 (Homo sapiens, UniProt Q01543 1-452).
T1 sequence: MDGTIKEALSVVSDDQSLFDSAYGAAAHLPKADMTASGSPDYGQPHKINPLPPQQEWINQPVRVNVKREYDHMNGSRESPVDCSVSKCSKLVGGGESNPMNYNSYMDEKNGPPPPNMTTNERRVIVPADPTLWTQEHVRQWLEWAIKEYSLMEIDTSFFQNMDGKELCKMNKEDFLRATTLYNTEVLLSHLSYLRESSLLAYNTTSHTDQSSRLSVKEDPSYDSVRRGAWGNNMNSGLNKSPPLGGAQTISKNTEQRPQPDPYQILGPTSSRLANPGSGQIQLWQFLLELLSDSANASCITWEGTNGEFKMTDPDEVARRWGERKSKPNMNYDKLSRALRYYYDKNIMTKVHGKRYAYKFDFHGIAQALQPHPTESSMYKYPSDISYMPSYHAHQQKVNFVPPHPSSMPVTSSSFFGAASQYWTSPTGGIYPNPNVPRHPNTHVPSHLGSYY
To be noted: protein: recombinant; tags: N-terminal GST; dsDNA, one strand shown. A digest of the protocol:
(§1)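 Sequencing on an Illumina NextSeq500 followed washing, crosslinking with 0.1% formaldehyde, proximity ligation (BsaI/T4 ligase, 1 h, 37 °C) and PCR amplification of pools that had been incubated for 30 min at room temperature with 200 nmole of a random double-stranded 16-mer DNA library in Tris/NaCl/DTT/glycerol buffer. Each pool held DNA-barcoded human transcription factors, expressed in yeast as GST fusions and captured on glutathione beads, plus a tag-only sample. Binding signal is a hexamer's read frequency for a factor divided by its frequency in the tag-only sample.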

In another assay the target is T2, ELK1 (Homo sapiens, UniProt P19419 1-428).
T2 sequence: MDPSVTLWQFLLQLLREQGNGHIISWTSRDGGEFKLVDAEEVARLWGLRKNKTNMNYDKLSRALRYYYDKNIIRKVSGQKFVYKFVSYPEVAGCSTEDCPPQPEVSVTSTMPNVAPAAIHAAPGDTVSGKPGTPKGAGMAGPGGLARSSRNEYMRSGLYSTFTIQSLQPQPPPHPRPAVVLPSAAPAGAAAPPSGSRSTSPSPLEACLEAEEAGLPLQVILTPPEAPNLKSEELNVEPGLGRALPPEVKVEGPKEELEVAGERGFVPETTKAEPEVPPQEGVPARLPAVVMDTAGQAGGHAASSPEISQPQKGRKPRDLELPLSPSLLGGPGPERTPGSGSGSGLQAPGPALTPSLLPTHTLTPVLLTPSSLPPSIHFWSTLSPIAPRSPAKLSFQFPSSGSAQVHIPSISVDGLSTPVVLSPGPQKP
The following applies: protein: recombinant; tags: N-terminal GST; dsDNA, one strand shown. A digest of the protocol: as §1

In another assay the target is T3, GABPA (Homo sapiens, UniProt Q06546 1-454).
T3 sequence: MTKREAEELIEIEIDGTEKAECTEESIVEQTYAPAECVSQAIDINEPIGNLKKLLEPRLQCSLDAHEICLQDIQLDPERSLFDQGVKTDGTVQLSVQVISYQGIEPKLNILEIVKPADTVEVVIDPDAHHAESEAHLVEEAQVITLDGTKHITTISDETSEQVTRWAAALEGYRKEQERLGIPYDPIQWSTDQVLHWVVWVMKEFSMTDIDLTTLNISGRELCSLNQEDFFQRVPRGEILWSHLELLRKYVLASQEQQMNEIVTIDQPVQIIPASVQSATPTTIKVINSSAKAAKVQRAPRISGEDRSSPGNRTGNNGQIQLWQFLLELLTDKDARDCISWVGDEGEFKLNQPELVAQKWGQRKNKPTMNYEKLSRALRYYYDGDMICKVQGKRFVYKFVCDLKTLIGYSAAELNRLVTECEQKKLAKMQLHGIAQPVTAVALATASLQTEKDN
To be noted: protein: recombinant; tags: N-terminal GST; dsDNA, one strand shown. A digest of the protocol: as §1

For a further assay, the target named is T4, ERG (Homo sapiens, UniProt P11308 1-479).
T4 sequence: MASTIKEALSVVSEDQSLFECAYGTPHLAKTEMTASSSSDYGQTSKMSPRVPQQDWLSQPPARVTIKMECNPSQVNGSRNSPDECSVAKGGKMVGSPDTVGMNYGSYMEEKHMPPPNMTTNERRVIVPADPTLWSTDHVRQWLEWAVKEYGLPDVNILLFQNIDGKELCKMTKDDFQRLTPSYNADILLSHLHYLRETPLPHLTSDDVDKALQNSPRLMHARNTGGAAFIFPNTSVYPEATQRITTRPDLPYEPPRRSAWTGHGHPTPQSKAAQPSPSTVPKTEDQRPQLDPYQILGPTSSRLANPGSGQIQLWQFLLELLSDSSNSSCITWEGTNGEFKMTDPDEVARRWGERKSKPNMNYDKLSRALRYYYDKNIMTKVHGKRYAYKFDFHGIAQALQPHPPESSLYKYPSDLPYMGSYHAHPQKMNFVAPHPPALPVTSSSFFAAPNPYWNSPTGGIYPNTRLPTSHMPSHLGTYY
To be noted: protein: recombinant; tags: N-terminal GST; dsDNA, one strand shown. Summed up:
as §1

The next assay has as its target ELF1 (Homo sapiens, UniProt P32519 1-619). The following applies: protein: recombinant; tags: N-terminal GST; dsDNA, one strand shown. Summed up:
as §1

Another assay addresses T5, EHF (Homo sapiens, UniProt Q9NZC4 1-300).
T5 sequence: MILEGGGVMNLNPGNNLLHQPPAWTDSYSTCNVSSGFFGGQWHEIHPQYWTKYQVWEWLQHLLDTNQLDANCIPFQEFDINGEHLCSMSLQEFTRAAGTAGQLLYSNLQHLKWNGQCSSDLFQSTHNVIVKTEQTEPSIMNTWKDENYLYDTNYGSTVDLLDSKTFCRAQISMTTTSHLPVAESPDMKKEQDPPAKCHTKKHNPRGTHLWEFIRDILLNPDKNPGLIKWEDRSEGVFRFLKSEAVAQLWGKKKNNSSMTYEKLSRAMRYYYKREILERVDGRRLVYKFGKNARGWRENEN
To be noted: protein: recombinant; tags: N-terminal GST; dsDNA, one strand shown. A digest of the protocol:
as §1

The target of a further assay is SPI1 (Homo sapiens, UniProt P17947 1-270). To be noted: protein: recombinant; tags: N-terminal GST; dsDNA, one strand shown. Summed up: as §1
A further assay addresses SPIB (Homo sapiens, UniProt Q01892 1-262). The following applies: protein: recombinant; tags: N-terminal GST; dsDNA, one strand shown. Summed up: as §1
The target of another assay is T6, ELK3 (Homo sapiens, UniProt P41970 1-407).
T6 sequence: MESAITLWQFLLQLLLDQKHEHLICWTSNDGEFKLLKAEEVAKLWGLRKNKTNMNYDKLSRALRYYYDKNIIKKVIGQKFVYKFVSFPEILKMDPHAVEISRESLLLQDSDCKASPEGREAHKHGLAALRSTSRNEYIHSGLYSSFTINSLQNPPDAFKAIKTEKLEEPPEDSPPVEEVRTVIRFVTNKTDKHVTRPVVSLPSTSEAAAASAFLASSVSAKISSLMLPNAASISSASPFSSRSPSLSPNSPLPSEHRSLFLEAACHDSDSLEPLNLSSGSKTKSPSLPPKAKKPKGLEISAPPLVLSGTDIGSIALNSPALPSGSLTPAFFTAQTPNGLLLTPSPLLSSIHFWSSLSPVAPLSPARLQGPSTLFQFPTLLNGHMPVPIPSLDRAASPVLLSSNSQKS
To be noted: protein: recombinant; tags: N-terminal GST; dsDNA, one strand shown. Summed up:
as §1

The target in a further assay is ETV5 (Homo sapiens, UniProt P41161 1-510). The following applies: protein: recombinant; tags: N-terminal GST; dsDNA, one strand shown. A digest of the protocol: as §1
Chain of ETV5 (P41161 whole entry): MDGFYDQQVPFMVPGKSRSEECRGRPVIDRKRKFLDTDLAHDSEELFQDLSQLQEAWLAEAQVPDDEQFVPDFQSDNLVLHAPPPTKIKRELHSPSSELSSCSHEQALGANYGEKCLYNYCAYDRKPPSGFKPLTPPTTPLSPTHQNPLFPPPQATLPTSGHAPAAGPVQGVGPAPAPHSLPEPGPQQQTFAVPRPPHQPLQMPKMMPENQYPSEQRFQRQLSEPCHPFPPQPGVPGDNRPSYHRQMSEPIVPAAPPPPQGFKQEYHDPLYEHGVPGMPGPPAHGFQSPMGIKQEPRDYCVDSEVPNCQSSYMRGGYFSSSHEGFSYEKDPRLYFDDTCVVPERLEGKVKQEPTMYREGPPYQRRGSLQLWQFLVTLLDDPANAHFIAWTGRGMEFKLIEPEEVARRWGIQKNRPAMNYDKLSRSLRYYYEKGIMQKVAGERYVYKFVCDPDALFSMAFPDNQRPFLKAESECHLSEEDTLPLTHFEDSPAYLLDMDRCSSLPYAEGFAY
The next assay addresses HSF1 (Homo sapiens, UniProt Q00613 1-529). To be noted: protein: recombinant; tags: N-terminal GST; chain copies: 3; dsDNA, one strand shown. Summed up: as §1
The next assay concerns the target T7, SPIC (Homo sapiens, UniProt Q8N5J4 1-248).
T7 sequence: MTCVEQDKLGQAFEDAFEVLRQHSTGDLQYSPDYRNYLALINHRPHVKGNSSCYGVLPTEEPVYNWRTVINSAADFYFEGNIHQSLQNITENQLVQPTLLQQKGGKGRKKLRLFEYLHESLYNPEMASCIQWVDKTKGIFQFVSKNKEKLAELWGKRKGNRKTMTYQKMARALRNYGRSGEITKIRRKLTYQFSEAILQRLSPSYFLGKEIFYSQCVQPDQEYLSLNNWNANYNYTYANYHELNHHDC
To be noted: protein: recombinant; tags: N-terminal GST; dsDNA, one strand shown. Summed up: as §1

The next assay addresses ELF4 (Homo sapiens, UniProt Q99607 1-663). To be noted: protein: recombinant; tags: N-terminal GST; dsDNA, one strand shown. A digest of the protocol:
as §1

The next assay concerns the target T8, ELK4 (Homo sapiens, UniProt P28324-2 1-405).
T8 sequence: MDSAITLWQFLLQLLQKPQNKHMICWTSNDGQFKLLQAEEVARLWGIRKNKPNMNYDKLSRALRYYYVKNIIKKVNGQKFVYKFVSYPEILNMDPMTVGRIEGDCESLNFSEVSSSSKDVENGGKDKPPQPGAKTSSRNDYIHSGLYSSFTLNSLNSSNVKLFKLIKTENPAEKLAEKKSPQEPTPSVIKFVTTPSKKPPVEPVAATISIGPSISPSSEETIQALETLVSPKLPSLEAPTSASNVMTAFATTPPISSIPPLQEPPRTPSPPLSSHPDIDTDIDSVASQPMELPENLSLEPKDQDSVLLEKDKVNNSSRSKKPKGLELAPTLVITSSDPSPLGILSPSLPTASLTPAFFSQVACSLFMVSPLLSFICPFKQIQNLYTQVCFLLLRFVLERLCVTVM
The following applies: protein: recombinant; tags: N-terminal GST; dsDNA, one strand shown. A digest of the protocol: as §1

The target in a further assay is T9, ETV2 (Homo sapiens, UniProt O00321 1-342).
T9 sequence: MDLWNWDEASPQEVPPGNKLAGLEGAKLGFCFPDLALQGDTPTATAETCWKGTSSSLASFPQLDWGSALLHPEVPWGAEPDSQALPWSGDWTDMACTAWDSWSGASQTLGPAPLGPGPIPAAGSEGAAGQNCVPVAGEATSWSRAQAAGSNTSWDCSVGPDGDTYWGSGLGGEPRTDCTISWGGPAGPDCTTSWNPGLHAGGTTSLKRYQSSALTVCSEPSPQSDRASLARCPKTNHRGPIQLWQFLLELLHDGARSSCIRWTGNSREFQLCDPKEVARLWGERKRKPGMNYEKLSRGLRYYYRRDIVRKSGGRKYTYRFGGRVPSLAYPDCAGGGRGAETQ
The following applies: protein: recombinant; tags: N-terminal GST; dsDNA, one strand shown. A digest of the protocol: as §1

Another assay addresses T10, ELF3 (Homo sapiens, UniProt P78545 1-371).
T10 sequence: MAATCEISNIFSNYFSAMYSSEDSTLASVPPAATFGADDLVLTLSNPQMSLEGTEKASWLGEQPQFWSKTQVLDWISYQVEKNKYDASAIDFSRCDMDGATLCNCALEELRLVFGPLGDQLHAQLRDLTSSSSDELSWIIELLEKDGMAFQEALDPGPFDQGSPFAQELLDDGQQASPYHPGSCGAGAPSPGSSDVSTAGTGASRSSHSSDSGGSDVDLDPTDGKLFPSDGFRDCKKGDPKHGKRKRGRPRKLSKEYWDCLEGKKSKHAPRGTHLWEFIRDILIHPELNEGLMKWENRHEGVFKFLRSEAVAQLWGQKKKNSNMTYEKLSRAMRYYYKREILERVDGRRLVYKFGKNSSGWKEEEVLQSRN
To be noted: protein: recombinant; tags: N-terminal GST; dsDNA, one strand shown. Summed up:
as §1

Chain of ELF4 (Q99607 whole entry): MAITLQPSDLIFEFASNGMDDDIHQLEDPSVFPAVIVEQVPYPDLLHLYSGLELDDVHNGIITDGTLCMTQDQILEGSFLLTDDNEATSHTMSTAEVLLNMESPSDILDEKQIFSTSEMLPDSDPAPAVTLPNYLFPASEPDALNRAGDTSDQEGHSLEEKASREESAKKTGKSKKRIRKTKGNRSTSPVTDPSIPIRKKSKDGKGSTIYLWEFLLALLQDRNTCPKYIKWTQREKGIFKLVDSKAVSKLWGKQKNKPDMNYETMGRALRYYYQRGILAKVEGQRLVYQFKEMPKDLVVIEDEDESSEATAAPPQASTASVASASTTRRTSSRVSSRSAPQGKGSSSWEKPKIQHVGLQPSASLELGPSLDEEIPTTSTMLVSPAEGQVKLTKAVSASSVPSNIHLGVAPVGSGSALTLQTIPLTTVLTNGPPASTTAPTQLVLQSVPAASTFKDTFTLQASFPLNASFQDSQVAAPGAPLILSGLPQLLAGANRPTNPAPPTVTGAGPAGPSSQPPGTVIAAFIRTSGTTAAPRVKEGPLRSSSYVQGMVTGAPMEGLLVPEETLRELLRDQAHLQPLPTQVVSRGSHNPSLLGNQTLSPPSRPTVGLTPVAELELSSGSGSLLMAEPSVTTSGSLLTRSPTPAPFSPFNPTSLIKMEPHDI
Chain of ELF1 (P32519 whole entry): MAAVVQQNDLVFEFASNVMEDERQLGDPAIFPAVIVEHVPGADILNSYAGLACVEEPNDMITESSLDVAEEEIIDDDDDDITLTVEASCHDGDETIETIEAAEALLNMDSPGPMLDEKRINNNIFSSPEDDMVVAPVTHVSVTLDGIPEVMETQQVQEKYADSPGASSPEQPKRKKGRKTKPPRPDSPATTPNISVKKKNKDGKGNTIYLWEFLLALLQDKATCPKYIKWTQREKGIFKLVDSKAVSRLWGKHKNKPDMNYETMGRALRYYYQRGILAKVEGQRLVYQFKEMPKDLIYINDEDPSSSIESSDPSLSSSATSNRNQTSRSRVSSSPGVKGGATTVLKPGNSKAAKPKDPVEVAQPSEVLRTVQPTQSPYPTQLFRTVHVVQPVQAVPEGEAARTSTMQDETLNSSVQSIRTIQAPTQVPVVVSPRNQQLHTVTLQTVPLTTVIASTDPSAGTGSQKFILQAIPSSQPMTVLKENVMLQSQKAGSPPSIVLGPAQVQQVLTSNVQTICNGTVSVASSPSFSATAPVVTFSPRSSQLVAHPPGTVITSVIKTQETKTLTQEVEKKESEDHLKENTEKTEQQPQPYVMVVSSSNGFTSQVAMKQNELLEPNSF
Chain of HSF1 (Q00613 whole entry): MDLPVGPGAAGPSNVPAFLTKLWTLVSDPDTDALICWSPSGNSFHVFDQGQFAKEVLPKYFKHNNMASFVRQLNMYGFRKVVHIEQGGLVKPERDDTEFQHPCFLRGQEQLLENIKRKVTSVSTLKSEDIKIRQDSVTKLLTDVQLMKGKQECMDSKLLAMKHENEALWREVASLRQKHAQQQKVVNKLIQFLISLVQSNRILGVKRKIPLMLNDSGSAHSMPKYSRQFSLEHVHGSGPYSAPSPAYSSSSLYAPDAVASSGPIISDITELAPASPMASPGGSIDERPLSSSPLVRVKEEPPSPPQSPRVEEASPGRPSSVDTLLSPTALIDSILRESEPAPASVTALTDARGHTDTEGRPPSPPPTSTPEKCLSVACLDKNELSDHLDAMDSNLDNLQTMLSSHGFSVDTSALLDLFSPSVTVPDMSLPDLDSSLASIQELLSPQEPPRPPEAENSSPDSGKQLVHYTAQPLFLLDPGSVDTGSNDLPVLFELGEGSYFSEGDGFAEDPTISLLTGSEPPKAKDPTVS
Chain of SPIB (Q01892 whole entry): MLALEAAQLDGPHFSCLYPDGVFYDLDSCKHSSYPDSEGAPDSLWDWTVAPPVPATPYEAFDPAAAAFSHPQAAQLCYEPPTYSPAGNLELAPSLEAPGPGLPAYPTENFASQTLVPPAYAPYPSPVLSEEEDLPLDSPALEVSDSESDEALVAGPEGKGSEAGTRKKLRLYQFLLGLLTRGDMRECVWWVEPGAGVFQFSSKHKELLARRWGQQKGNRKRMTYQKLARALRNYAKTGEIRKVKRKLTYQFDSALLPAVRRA

On to TGGGTT, for which the binding signal with FLI1 is 1.17 fold enrichment (6-mer frequency, TF over GST control); with ELK1, 1.11 fold enrichment (6-mer frequency, TF over GST control); with GABPA, 1.18 fold enrichment (6-mer frequency, TF over GST control); with ERG, 1.1 fold enrichment (6-mer frequency, TF over GST control); in the assay with ELF1, 1.1 fold enrichment (6-mer frequency, TF over GST control); with EHF, 1.18 fold enrichment (6-mer frequency, TF over GST control). Also, the binding signal is 1.01 fold enrichment (6-mer frequency, TF over GST control) with SPI1; 1.02 fold enrichment (6-mer frequency, TF over GST control) with SPIB; 1.01 fold enrichment (6-mer frequency, TF over GST control) with ELK3; 1.06 fold enrichment (6-mer frequency, TF over GST control) with ETV5; 1.03 fold enrichment (6-mer frequency, TF over GST control) with HSF1; 1.07 fold enrichment (6-mer frequency, TF over GST control) in the assay with SPIC. The binding signal was 1.09 fold enrichment (6-mer frequency, TF over GST control) with ELF4; 1.03 fold enrichment (6-mer frequency, TF over GST control) with ELK4; 1.08 fold enrichment (6-mer frequency, TF over GST control) with ETV2; 1.11 fold enrichment (6-mer frequency, TF over GST control) with ELF3.
